MazF activator = increases E. coli MazEF RNase cleavage of RNA | activation, % at 20 µM | 350,000 compounds, 0.32% hits | P0AE70 | FAM/BHQ RNA-DNA oligo cleavage fluorescence, 5 h; in the data active = activation above about 50%
Target sequence (P0AE70 whole entry, looked up): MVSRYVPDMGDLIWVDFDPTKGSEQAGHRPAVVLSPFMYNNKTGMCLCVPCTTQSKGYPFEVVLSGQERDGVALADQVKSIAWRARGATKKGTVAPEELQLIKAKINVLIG
CCHF vOTU inh-1 = CCHFV vOTU protease inhibition; Pep-AMC fluorescence; 370,000 compounds, 0.55% hits; inhibition, % at 11.5 µM; note: 0% = vehicle wells with enzyme and 100% = no enzyme wells
Mtb bLac sens = beta-lactam sensitization of Mtb H37Rv | 330,000 compounds, 0.27% hits | inhibition, % at 25 µM | M. tuberculosis H37Rv growth with meropenem, percent inhibition; call rule not given here;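 note: growth measured after seven days incubation then overnight dye step; 0% = bacteria only wells and 100% = bacteria with antibiotic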
3CLpro inhibitor = SARS-CoV 3CLpro protease inhibition; 290,000 compounds, 0.14% hits; P0C6X7; recombinant SARS-CoV 3CLpro, quenched FRET peptide cleavage; inhibition, % at 6 µM; in the data active = inhibition above about 12%
Sa RN4220 lethal = S. aureus RN4220 growth inhibition; OD600, 16 h; inhibition, % (concentration not given with the values); AID 1259311; 330,000 compounds, 0.33% hits; in the data active = inhibition above about 85%;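 note: plate controls were untreated cells for no effect and reference antibiotic for full effect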
ugtP null kill = compounds lethal to S. aureus RN4220 ugtP deletion mutant | OD600 growth, 16 h | growth inhibition, % (concentration not given with the values) | 330,000 compounds, 0.54% hits | AID 1259309; in the data active = growth inhibition above about 68%;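 note: plate controls were untreated wells for no effect and antibiotic for full effect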
CCHF vOTU inh-2 = CCHFV vOTU protease inhibition, confirmation; shares compounds with CCHF vOTU inh-1; Recombinant CCHFV vOTU, Pep-AMC fluorescence; inhibition, % at 11.5 µM; 1,900 compounds, 17% hits
Numbers without * were called inactive; nt = no result shown. Shown are actives, neighbours in structure and some others; about 1.3% of the full set was active somewhere. Cut-off read from the data, not from the text of the source, unless noted: active = inhibition above about 30%; inactive = the rest.

SMILES	MazF activator	CCHF vOTU inh-1	Mtb bLac sens	3CLpro inhibitor	Sa RN4220 lethal	ugtP null kill	CCHF vOTU inh-2
O=c1c(=Nc2ccccc2O)c(=O)c2ccccc12	5	49*	95	3	nt	nt	-1
COc1cc(/C=C2\SC(=S)N(CC(=O)O)C2=O)ccc1OS(=O)(=O)c1ccc(C)cc1	-13	54*	-3	nt	5	0	8
CC(CC(=O)NCc1ccco1)=NNC(=O)Cc1cccc2ccccc12	nt	nt	nt	nt	-10	-5	nt
CCN(C[C@H]1N[C@@](CC)(C(=O)OC)[C@H]2C(=O)N(Cc3ccccc3)C(=O)[C@@H]12)S(=O)(=O)c1ccc(OC)cc1	9	33*	-7	nt	3	3	-10
CCCCNC(=O)C(NC(=O)Cc1cc(C(F)(F)F)cc(C(F)(F)F)c1)C(=O)c1ccccc1 (configuration not stated)	nt	30*	nt	nt	nt	nt	1
COC(=O)C(Cc1ccccc1)NC(=O)C(N)CC(=O)OCc1ccccc1 (configuration not stated)	nt	nt	nt	nt	6	7	nt
CC1CN(C(C)CO)C(=O)Cc2cc(NC(=O)CCC(F)(F)F)ccc2OC1CN(C)S(C)(=O)=O (configuration not stated)	nt	nt	nt	nt	8	-1	nt
O=C(NCc1ccccc1)NC1(C(=O)Nc2ccc3c(c2)OCCO3)CCCCC1	7	1	4	0	7	-3	nt
CCOC(=O)C1=CCC(c2cc3ccc(OC)cc3n2C(=O)OC(C)(C)C)NC1 (configuration not stated)	nt	34*	nt	nt	nt	nt	-6
CCOC(=O)C1=C(Cc2ccc(C)cc2)C(=O)c2ccccc2C1=O	nt	96*	37	-3	nt	nt	-9
CC(=NNC(=O)CCn1nnc2ccccc21)c1cccs1	nt	nt	nt	nt	1	1	nt
CCc1ccc([C@H]2[C@@H]3C(=O)C[C@@H]4C(=O)N(C)C(=O)[C@@H]4[C@@H]3CN2S(=O)(=O)c2ccc(C)cc2)cc1	nt	30*	nt	nt	nt	nt	-7
Cc1cc(=O)n(-c2ccc(C(=O)O)cc2)[nH]1	5	54*	-5	3	8	-3	-20
COc1cc(/C=N/Nc2ccc(S(N)(=O)=O)cc2)cc(OC)c1OC	4	30*	0	2	nt	nt	-3
O=C(Nc1ccccc1)C1=CC(c2ccc(Br)cc2)CC(OCc2ccc(CO)cc2)O1 (configuration not stated)	nt	nt	nt	nt	-4	1	nt
COC(=O)[C@]12C[C@H](CC(=O)NCc3cccc(C(F)(F)F)c3)C(=O)N(Cc3ccccc3)C1=C[C@H](C(C)C)O[C@@H]2C1CC1	nt	41*	nt	nt	nt	nt	-4
O=C1CCN(CC2CCCCC2)C=C1C(=O)c1ccccc1	11	32*	nt	nt	nt	nt	-13
COc1ccc(C2C=CCN(C(=O)C3CCCC3)CC(=O)N2Cc2ccc(F)cc2)cc1 (configuration not stated)	nt	nt	nt	nt	6	-6	nt
COC(=O)C1=C(c2ccc(F)cc2OCc2ccccc2)CC2CCC1N2C(=O)N1CCC(O)CC1 (configuration not stated)	nt	nt	nt	nt	9	0	nt
O=C(NN=Cc1cc([N+](=O)[O-])ccc1Cl)c1cnccn1	nt	nt	nt	nt	2	2	nt
O=C(O)c1ccc(Cl)c(S(=O)(=O)NCc2ccco2)c1	0	0	-14	-1	17	5	nt
O=C(NC1CCCC1)c1cccc2c1C(=O)c1ccc(C=Cc3ccccc3)cc1S2(=O)=O	nt	nt	nt	nt	7	11	nt
COc1cccc(-c2c(C(=O)NN=Cc3cccs3)nnn2-c2nonc2N)c1	nt	nt	nt	nt	6	6	nt
Cc1ccc(C2CC(=O)N3CN(c4ccc(Br)cc4)CSC3=C2C#N)o1 (configuration not stated)	-9	30*	2	6	0	-3	-1
COc1ccc(NS(=O)(=O)c2cc(NC(=NS(=O)(=O)c3ccccc3)c3ccc(F)cc3)ccc2Cl)cc1	nt	nt	nt	nt	5	-18	nt
SMILES	MazF activator	CCHF vOTU inh-1	Mtb bLac sens	3CLpro inhibitor	Sa RN4220 lethal	ugtP null kill	CCHF vOTU inh-2
Cc1nc2ccccc2cc1C(=O)NN=Cc1cccc([N+](=O)[O-])c1	nt	nt	nt	nt	1	10	nt
COC(=O)[C@@]12C[C@@H](CC(=O)NCc3ccc(C)o3)C(=O)N(CCc3ccc(OC)c(OC)c3)C1=CCC(C)(C)C2	nt	36*	nt	nt	nt	nt	-4
COc1ccc(Nc2ncnc3c2oc2ccccc23)cc1	1	33*	-1	-6	nt	nt	-4
CCN(c1cccc(C(F)(F)F)c1)S(=O)(=O)c1ccc2c(c1)CCN2C(C)=O	-10	42*	-2	7	21	4	2
CC(/C=C/c1ccco1)=NNC(=O)c1cc(C)[nH]n1	nt	nt	nt	nt	8	-5	nt
O=C(CNC(=O)c1ccc2c(c1)OCO2)NN=Cc1cccc([N+](=O)[O-])c1	nt	nt	nt	nt	4	8	nt
COc1cccc(NC(=O)/C=C/c2ccc(S(=O)(=O)N3CCOCC3)cc2)c1	-6	30*	9	nt	0	4	-17
COc1ccc(C2C=CCN(CC3CC3)CC(=O)N2Cc2ccc(F)cc2)cc1 (configuration not stated)	nt	nt	nt	nt	9	-1	nt
COC(=O)[C@]12C[C@H](CC(=O)NCCC(C)C)C(=O)N(Cc3ccc(Cl)cc3Cl)C1=C[C@H](C(C)(C)C)O[C@@H]2C	nt	31*	nt	nt	nt	nt	6
Cc1cc(C)nc(SCC(=O)N/N=C/c2cccn2-c2cccc(C(F)(F)F)c2)n1	4	30*	5	2	nt	nt	2
COc1cc2c(cc1OC)CN(CC(=O)Nc1ccc(C)cc1)CC2	-3	30*	nt	-1	2	2	-22
CC(=O)Nc1nc(-c2cccs2)cs1	4	3	-2	2	8	9	nt
Cc1c(C=NO)c2ccccn2c1C(=O)c1ccc(F)cc1	nt	nt	nt	nt	4	-1	nt
O=Nc1ccc(NOC(=O)c2ccc(Br)cc2)cc1	nt	nt	nt	-2	nt	nt	nt
Cc1oc2c(c1C(=O)O)C(=O)c1ccccc1C2=O	-3	67*	-2	3	13	8	78*
Fc1ccc(C=Nn2c(COc3ccccc3)n[nH]c2=S)cc1	nt	nt	nt	nt	3	-1	nt
O=C(NCc1ccc(F)cc1)Nc1nnc([C@@H]2C[C@H](O)[C@@H](CO)O2)s1	nt	34*	nt	nt	nt	nt	-14
